Screens: PubChem, several laboratories
Rows were chosen to be rich in hits. Some 1.5% of all compounds tested hit in one or more screens of this group.
cardiac RTF act – increases calcium sensitivity of human cardiac regulated thin filaments; IANBD-labeled TnC RTF fluorescence at EC20 calcium; 0% EC20 calcium, 100% full calcium; activation, % at 7.2 µM; 0.24% of 340,000 active; AID 493008;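 active means activation above the mean over all tested compounds plus 3 SD, cut at about 30% in these data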;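 further: rise in fluorescence read as greater calcium sensitivity of cardiac thin filaments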
IDE cell inh – inhibitors of human insulin-degrading enzyme in cells; inhibition, % at 5.59 µM; HEK cells, FAbetaB cleavage, fluorescence polarization; P14735; 0.41% of 320,000 active;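 active means percent inhibition above the average of all tested compounds plus 3 SD, set per screening campaign, cut at about 16% in these data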;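 further: IDE supplied by intact live HEK cells; FP after avidin binding of uncleaved biotin substrate so inhibition keeps polarization high; 0% = DMSO wells and 100% = 60 µM reference IDE inhibitor Ii1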
TPT1 inh – blocks Candida albicans tRNA 2'-phosphotransferase | 0.81% of 300,000 active | recombinant caTPT1, FP RNA substrate dephosphorylation | inhibition, % at 5 µM | AID 1962;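 active means inhibition above the mean of all tested compounds plus 3 SD, set per screening campaign, cut at about 24% in these data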;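 further: plate controls were DMSO alone for no effect and ferristatin control at 100 nM for full effect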
CRFBP-R2 agonist – agonists of human CRF-binding protein/CRF-R2 receptor complex; HEK293 CRF-R2/CRF-BP, calcium dye fluorescence (FLIPR); percent of saturating CRF peptide response; activation, % at 13.2 µM; 0.46% of 350,000 active;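 active means activation of at least 50%, plus an integration ratio under a set limit after plate pattern correction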;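 further: plate controls were neutral control wells without compound for no effect and CRF at EC100 for full effect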
RTF Ca sens inh – cardiac RTF calcium desensitization; AID 493244; IANBD-labeled cardiac RTF, Ca2+ fluorescence; 0.12% of 340,000 active; inhibition, % at 7.15 µM;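 active means inhibition above the mean inhibition of all tested compounds plus 3 SD, cut at about 17% in these data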;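 further: assay run at fixed EC70 calcium of 1.6 mM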
IDE cell activ – IDE (human) activation, cell-based | P14735 | HEK cells, FAbeta-B cleavage, fluorescence polarization; 0% vehicle, 100% cell-free pure enzyme wells | activation, % at 5.96 µM | 0.073% of 340,000 active;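 active means activation above the mean of all tested compounds plus 3 SD, set per screening campaign, cut at about 17% in these data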
The depositor's hits bear a star.

How did Cc1ccc(-c2nc3c(Cl)cc(Cl)cc3c(=O)n2O)cc1 do in these assays?
cardiac RTF act: -4.8; IDE cell inh: 4.1; TPT1 inh: 2.4; CRFBP-R2 agonist: 66.0*; RTF Ca sens inh: -9.2; IDE cell activ: 3.5

What do the screens show for `N#CC1=C(N)C(C#N)(C#N)[C@H](c2ccoc2)[C@H]2CN(Cc3ccccc3)CC=C12`?
cardiac RTF act: 31.1*; IDE cell inh: 6.5; TPT1 inh: -14.5; CRFBP-R2 agonist: 15.0; RTF Ca sens inh: -49.7; IDE cell activ: -4.8

Results for Cc1ccc(C(=O)NC(=S)NNC(=O)c2cccc([N+](=O)[O-])c2)cc1 ?
cardiac RTF act: 2.9; CRFBP-R2 agonist: 79.3*; RTF Ca sens inh: -5.5; IDE cell activ: 1.2

How did Cc1cccc(N2CCN(C(=O)c3c(-c4ccccc4Cl)noc3C)CC2)c1C do in these assays?
cardiac RTF act: 4.2; IDE cell inh: -0.8; TPT1 inh: -3.0; RTF Ca sens inh: -8.6; IDE cell activ: 2.0

Results for Cc1ccc(Nc2nc(N)nc(CN3CCCCCC3)n2)cc1 ?
cardiac RTF act: -5.3; IDE cell inh: 0.1; TPT1 inh: 6.8; CRFBP-R2 agonist: -1.4; RTF Ca sens inh: -20.8; IDE cell activ: 6.0

How did Cc1c(CN2CCC(CO)(CCOc3ccccc3)CC2)[nH]c2c(Cl)cccc12 do in these assays?
cardiac RTF act: -0.2; IDE cell inh: -3.9; TPT1 inh: -4.7; CRFBP-R2 agonist: 0.2; RTF Ca sens inh: -1.1; IDE cell activ: 28.1*

Results for CC(=O)C1=C(O)C(=O)N(c2cc(C(C)(C)C)on2)C1c1ccc(C(C)C)cc1 (stereo not given) ?
cardiac RTF act: -4.2; IDE cell inh: -3.7; TPT1 inh: -1.1; CRFBP-R2 agonist: 64.2*; RTF Ca sens inh: 3.4; IDE cell activ: -3.1

How did COc1ccc(Br)cc1CN(C)C(=O)CNC(=O)c1ccc2ccccc2c1 do in these assays?
cardiac RTF act: -3.0; IDE cell inh: 9.6; TPT1 inh: -3.8; CRFBP-R2 agonist: -1.3; RTF Ca sens inh: -1.5; IDE cell activ: 2.1

How did COc1ccc(S(=O)(=O)N2CCCCCC2)cc1C(=O)N(C)Cc1ccc(Cl)cc1Cl do in these assays?
cardiac RTF act: -10.9; IDE cell inh: -8.3; TPT1 inh: 1.6; CRFBP-R2 agonist: 104.2*; RTF Ca sens inh: -2.3; IDE cell activ: 3.8

What do the screens show for `Cc1ccc(S(=O)(=O)N(Cc2ccc(Cl)cc2)c2ccccc2C(=O)NCc2ccco2)cc1`?
cardiac RTF act: -1.1; IDE cell inh: -8.6; TPT1 inh: -2.5; CRFBP-R2 agonist: -0.8; RTF Ca sens inh: -9.9; IDE cell activ: 5.8

Results for Cc1ccc(C)c(OC(=O)CN2C(=O)c3ccccc3C2=O)c1 ?
cardiac RTF act: 1.6; IDE cell inh: -2.9; TPT1 inh: 2.2; CRFBP-R2 agonist: -3.4; RTF Ca sens inh: -5.5; IDE cell activ: -2.0

Results for N/C(=N\c1nc2c(c(=O)[nH]1)CCC2)Nc1ccccc1C(F)(F)F ?
cardiac RTF act: 1.4; IDE cell inh: 0.2; TPT1 inh: 1.0; CRFBP-R2 agonist: -1.2; RTF Ca sens inh: 17.4*; IDE cell activ: 0.3

Results for COc1ccc(/C=C(\C#N)C(=O)Nc2cc(C)c(Cl)cc2OC)cc1O ?
cardiac RTF act: 0.0; IDE cell inh: -3.9; TPT1 inh: 3.2; CRFBP-R2 agonist: 1.2; RTF Ca sens inh: -6.6; IDE cell activ: 20.2*

Results for O=C(NCc1ccccc1Br)c1cccc2c1C(=O)c1ccc(N3CCC(Cc4ccccc4)CC3)cc1S2(=O)=O ?
cardiac RTF act: 5.5; IDE cell inh: 5.7; CRFBP-R2 agonist: 60.6*; RTF Ca sens inh: -2.4; IDE cell activ: 3.9

What do the screens show for `Cc1ccc(-n2nnnc2-c2ccccc2)cc1`?
cardiac RTF act: -6.8; IDE cell inh: -2.7; TPT1 inh: 3.7; CRFBP-R2 agonist: -0.8; RTF Ca sens inh: -7.2; IDE cell activ: -1.3

What do the screens show for `c1csc(-c2ccn[nH]2)c1`?
cardiac RTF act: -0.6; IDE cell inh: -3.8; TPT1 inh: 1.5; CRFBP-R2 agonist: -0.4; RTF Ca sens inh: -7.3; IDE cell activ: 0.7

Results for O=C(CC1CCCCC1)c1c(O)c2ccccc2oc1=O ?
cardiac RTF act: 1.9; IDE cell inh: -1.0; TPT1 inh: 2.0; CRFBP-R2 agonist: 69.7*; RTF Ca sens inh: -7.2; IDE cell activ: 4.2

What do the screens show for `O=C(CCc1ccc(S(=O)(=O)N2CCOCC2)cc1)OCC(=O)c1ccccc1`?
cardiac RTF act: 37.0*; IDE cell inh: 1.8; CRFBP-R2 agonist: -1.0; RTF Ca sens inh: -2.6; IDE cell activ: 4.8

How did O=c1c2ccccc2nc(-c2ccc(Cl)c(Cl)c2)n1O do in these assays?
cardiac RTF act: 1.5; IDE cell inh: 1.0; TPT1 inh: -2.0; CRFBP-R2 agonist: 54.6*; RTF Ca sens inh: 5.7; IDE cell activ: 4.8

What do the screens show for `CCCc1cc(=O)oc2c3c(cc(OCC(=O)NCc4ccccn4)c12)OC(C)(C)CC3`?
cardiac RTF act: 7.7; IDE cell inh: 3.6; TPT1 inh: 1.2; CRFBP-R2 agonist: -0.6; RTF Ca sens inh: -6.5; IDE cell activ: -2.0

Results for O=C(CC1CCCC1)N1CCN(S(=O)(=O)c2ccccc2)CC1 ?
cardiac RTF act: 33.4*; IDE cell inh: -0.4; CRFBP-R2 agonist: -0.5; RTF Ca sens inh: -124.5; IDE cell activ: 0.8

Results for CCCCOc1ccccc1C1NC(=O)NC(C)=C1C(=O)OCCOC (stereo not given) ?
cardiac RTF act: 11.7; IDE cell inh: 3.8; TPT1 inh: -1.9; CRFBP-R2 agonist: -0.3; RTF Ca sens inh: 3.1; IDE cell activ: -2.6

What do the screens show for `O=[N+]([O-])c1ccccc1CCc1ccccc1[N+](=O)[O-]`?
cardiac RTF act: 0.3; CRFBP-R2 agonist: 0.3; RTF Ca sens inh: 0.6; IDE cell activ: 2.4

Results for O=c1[nH]c(=O)n(-c2ccccc2)c2c1C(C(F)(F)F)(C(F)(F)F)N=C(CCC1CCCCC1)N2 ?
cardiac RTF act: -8.4; IDE cell inh: -0.2; TPT1 inh: 2.0; CRFBP-R2 agonist: 109.5*; RTF Ca sens inh: 2.1; IDE cell activ: -1.7

What do the screens show for `Cc1nn(-c2cc(Cl)ccc2Cl)c(C)c1C(=O)O`?
cardiac RTF act: 4.6; IDE cell inh: 0.8; TPT1 inh: -0.1; CRFBP-R2 agonist: -2.5; RTF Ca sens inh: -4.8; IDE cell activ: -0.7

How did CC(C)(C)C(=O)c1sc2nc(-c3cccs3)cc(C(F)(F)F)c2c1N do in these assays?
cardiac RTF act: 21.8; IDE cell inh: -2.4; TPT1 inh: 7.2; CRFBP-R2 agonist: 82.8*; RTF Ca sens inh: -22.1; IDE cell activ: 3.1

Results for COc1ccc(OC)c(C2C3CN(C(C)C)CC=C3C(C#N)=C(N)C2(C#N)C#N)c1 (stereo not given) ?
cardiac RTF act: 17.0; IDE cell inh: 8.2; TPT1 inh: -20.6; CRFBP-R2 agonist: 23.8; RTF Ca sens inh: -28.9; IDE cell activ: -4.4
